# Experimental data from paper PMC12431657, “Discovery and mechanistic insights of dibenzoylmethane as a broad spectrum inhibitor of coronavirus” (PLOS Pathogens, 2025).
# Counter-ions that a name gives are not always drawn. Like-named read-outs stand apart in the source and are kept apart here. About 95 (3%) of roughly 3,300 compounds showed an effect of 50% or more. The list comes from a sample in which strong results are over-represented; it also holds similar structures and randomly drawn compounds. Peptide text beside a SMILES is read from it.
# System: HCoV-229E
# Set-up: species or system Huh-7; HTS, protection from HCoV-229E induced cell death, luminescent cell viability (CellCounting-Lite 2.0), inhibition rate
# Details: 24 h post infection, 1 h compound pre-incubation, 10 µM, inhibitor
SMILES,229E Inhibition rate,"229E Inhibition rate (229E Inhibition rate, 24 h)"
O=C(O)CNC(=O)/C=C/c1ccccc1 [Cinnamoylglycine],41.7%,–
O=C(O)C[C@@](O)(C(=O)O)[C@H](O)C(=O)O [(-)-Hydroxycitric acid],12.3%,–
CC(C)=C/C=C1\O[C@@H]2CC(C)=CC(=O)[C@@H]2[C@]1(C)O [Bisabolangelone],30%,–
O=Cc1ccc(O)cc1 [p-Hydroxybenzaldehyde],10.9%,–
CC(C)=CCC[C@](C)(O)[C@H]1CC[C@]2(C)[C@@H]1[C@H](O)C[C@@H]1[C@@]3(C)CC[C@H](O)C(C)(C)[C@@H]3[C@@H](O[C@@H]3O[C@H](CO)[C@@H](O)[C@H](O)[C@H]3O[C@@H]3O[C@@H](C)[C@H](O)[C@@H](O)[C@H]3O)C[C@]12C [Ginsenoside Rg2],54.2%,–
CC(C)=CCC[C@@](C)(O)[C@H]1CC[C@]2(C)[C@@H]1[C@H](O)C[C@@H]1[C@@]3(C)C[C@@H](O)[C@H](O[C@@H]4O[C@H](CO)[C@@H](O)[C@H](O)[C@H]4O[C@@H]4O[C@H](CO)[C@@H](O)[C@H](O)[C@H]4O)C(C)(C)[C@@H]3CC[C@]12C [Gypenoside LI],0%,–
CC(C)=CCC[C@](C)(O)[C@H]1CC[C@]2(C)[C@@H]1[C@H](O)C[C@@H]1[C@@]3(C)CC[C@H](O)C(C)(C)[C@@H]3[C@@H](O[C@@H]3O[C@H](CO)[C@@H](O)[C@H](O)[C@H]3O[C@@H]3O[C@H](CO)[C@@H](O)[C@H](O)[C@H]3O)C[C@]12C [Ginsenoside Rf],28.3%,–
CC(C)=CCC[C@@](C)(O)[C@H]1CC[C@]2(C)[C@@H]1[C@H](O)C[C@@H]1[C@@]3(C)CC[C@H](O)C(C)(C)[C@@H]3[C@@H](O[C@@H]3O[C@H](CO)[C@@H](O)[C@H](O)[C@H]3O[C@@H]3O[C@@H](C)[C@H](O)[C@@H](O)[C@H]3O)C[C@]12C [20(R)-Ginsenoside Rg2],5.2%,–
CC(C)=CCC[C@](C)(O)[C@H]1CC[C@]2(C)[C@@H]1[C@H](O)C[C@@H]1[C@@]3(C)C[C@@H](O)[C@H](O[C@@H]4O[C@H](CO)[C@@H](O)[C@H](O)[C@H]4O[C@@H]4O[C@H](CO)[C@@H](O)[C@H](O)[C@H]4O)C(C)(C)[C@@H]3CC[C@]12C [Gypenoside L],61.5%,–
CC(C)=CCC[C@](C)(O[C@@H]1O[C@H](CO)[C@@H](O)[C@H](O)[C@H]1O)[C@H]1CC[C@]2(C)[C@@H]1[C@H](O)C[C@@H]1[C@@]3(C)C[C@@H](O)[C@H](O[C@@H]4O[C@H](CO)[C@@H](O)[C@H](O)[C@H]4O[C@@H]4O[C@H](CO)[C@@H](O)[C@H](O)[C@H]4O)C(C)(C)[C@@H]3CC[C@]12C [Gypenoside XLVI],10.6%,–
COc1ccc([C@H]2OC[C@H]3[C@@H]2CO[C@H]3c2ccc(O[C@@H]3O[C@H](CO)[C@@H](O)[C@H](O)[C@H]3O)c(OC)c2)cc1OC [Phillyrin],0%,–
COc1cc(C2Oc3cc([C@H]4Oc5cc(O)cc(O)c5C(=O)[C@@H]4O)ccc3OC2CO)ccc1O (some centres unmarked) [Silybin],13%,–
COc1cc(C2Oc3ccc([C@H]4Oc5cc(O)cc(O)c5C(=O)[C@@H]4O)cc3OC2CO)ccc1O (some centres unmarked) [Isosilybin],0%,–
COc1cc([C@@H]2[C@H]3CO[C@@]4(O)C(=O)[C@@H]2C=C([C@H]2Oc5cc(O)cc(O)c5C(=O)[C@@H]2O)[C@@H]34)ccc1O [Silydianin],51.4%,–
COc1cc(O[C@@H]2O[C@H](CO[C@@H]3O[C@H](CO)[C@@H](O)[C@H](O)[C@H]3O)[C@@H](O)[C@H](O)[C@H]2O)c2c(O)c3c(=O)cc(C)oc3cc2c1 [Rubrofusarin gentiobioside],20.7%,–
COc1cccc(CCC(=O)O)c1 [3-(3-Methoxyphenyl)propionic acid],21.4%,–
O=CC[C@H](O)[C@H](O)CO [Thyminose],3.9%,–
C=C[C@H]1[C@H](O[C@@H]2O[C@H](CO)[C@@H](O)[C@H](O)[C@H]2O)OC=C(C(=O)OC)[C@H]1CC(=O)O [Secoxyloganin],44.3%,–
CC(C)CCC[C@@H](C)[C@H]1CC[C@H]2[C@@H]3CC=C4C[C@@H](O)CC[C@]4(C)[C@H]3CC[C@]12C [Cholesterol],13.1%,–
CC(C)CCC[C@](C)(O)[C@H]1CC[C@H]2[C@@H]3CC=C4C[C@@H](O)CC[C@]4(C)[C@H]3CC[C@@]21C [20(S)-Hydroxycholesterol],57%,–
C[C@H](CCCC(C)(C)O)[C@H]1CC[C@H]2[C@@H]3CC=C4C[C@@H](O)CC[C@]4(C)[C@H]3CC[C@]12C [25-Hydroxycholesterol],3.1%,–
Nc1ncnc(N[C@@H]2O[C@H](CO)[C@@H](O)[C@H]2O)c1[N+](=O)[O-] [Clitocine],17.5%,–

SMILES,229E Inhibition rate,"229E Inhibition rate (229E Inhibition rate, 24 h)"
CC(C)=CCc1c(O[C@@H]2O[C@H](CO)[C@@H](O)[C@H](O)[C@H]2O)cc(O)c2c(=O)c(O[C@@H]3O[C@@H](C)[C@H](O)[C@@H](O)[C@H]3O)c(-c3ccc(O)cc3)oc12 [Epimedoside A],15.1%,–
COc1cc2c(cc1OC)[C@@H](Cc1ccc(O)c(Oc3cc4c(cc3OC)CCN(C)[C@@H]4Cc3ccc(O)cc3)c1)N(C)CC2 [Liensinine],–,44.3%
COc1cc2c(cc1OC)[C@@H](Cc1ccc(O)c(Oc3cc4c(cc3OC)CCN(C)[C@@H]4Cc3ccc(O)cc3)c1)N(C)CC2 [Liensinine (perchlorate)],–,8.8%
COc1cc2c(cc1OC)[C@@H](Cc1ccc(O)c(Oc3cc4c(cc3OC)CCN(C)[C@@H]4Cc3ccc(O)cc3)c1)N(C)CC2 [Liensinine (Diperchlorate)],–,57.2%
CC[C@]1(O)C[C@@H]2CN(CCc3c([nH]c4ccccc34)[C@@](C(=O)OC)(c3cc4c(cc3OC)N(C)[C@H]3[C@@](O)(C(=O)OC)[C@H](OC(C)=O)[C@]5(CC)C=CCN6CC[C@]43[C@@H]65)C2)C1 [Vinblastine (sulfate)],30.6%,–
CC[C@H]1C[C@@H]2CN3CCc4c([nH]c5ccccc45)[C@](C(=O)OC)(C2)[C@H]13 [Coronaridine],41.8%,–
CCC1=C[C@@H]2CN3CCc4c([nH]c5ccccc45)[C@@](C(=O)OC)(C2)[C@@H]13 [Catharanthine],54.2%,–
C=C(C)[C@@H]1CC=C(CO)CC1 [(S)-(−)-Perillyl alcohol],9.9%,–
C[C@H]1CC[C@@H]2[C@@H](C)[C@H]3[C@H](C[C@H]4[C@@H]5CC=C6C[C@@H](O)CC[C@]6(C)[C@H]5CC[C@]34C)N2C1 [Solanidine],24.2%,–
C=C[C@H]1CN2CC[C@H]1C[C@@H]2[C@@H](O)c1ccnc2ccc(OC)cc12 [Quinidine hydrochloride monohydrate],–,48.6%
C=C[C@H]1CN2CC[C@H]1C[C@@H]2[C@@H](O)c1ccnc2ccccc12 [Cinchonine],53.6%,–
C=C[C@H]1CN2CC[C@H]1C[C@H]2[C@H](O)c1ccnc2ccccc12 [Cinchonidine],13.4%,–
CC1(C)CCC[C@](C)([C@H]2CC[C@]3(C)[C@@H]2[C@H](O)C[C@@H]2[C@@]4(C)CC[C@H](O)C(C)(C)[C@@H]4[C@@H](O)C[C@]23C)O1 [Panaxatriol],15.9%,–
CC(C)=CCCC(C)CCO (centres unmarked) [Citronellol],12.8%,–
CC1(C)CC[C@]2(C(=O)O[C@@H]3O[C@H](CO)[C@@H](O)[C@H](O)[C@H]3O)CC[C@]3(C)C(=CC[C@@H]4[C@@]5(C)CC[C@H](O[C@@H]6O[C@H](C(=O)O)[C@@H](O)[C@H](O[C@@H]7OC[C@@H](O)[C@H](O)[C@H]7O)[C@H]6O)C(C)(C)[C@@H]5CC[C@]43C)[C@@H]2C1 [Momordin IIc],29.6%,–
CC(C)CCC[C@@H](C)[C@H]1CC[C@H]2[C@@H]3CC=C4C[C@@H](OS(=O)(=O)O)CC[C@]4(C)[C@H]3CC[C@]12C [Cholesteryl sulfate (sodium)],7.6%,–
CC(=O)[C@H]1CC[C@H]2[C@@H]3CC=C4C[C@@H](OS(=O)(=O)O)CC[C@]4(C)[C@H]3CC[C@]12C [Pregnenolone monosulfate (sodium)],55.9%,–
CC(=O)[C@H]1CC[C@H]2[C@@H]3CC=C4C[C@@H](O)CC[C@]4(C)[C@H]3CC[C@]12C [Pregnenolone],40.7%,–
CC1(C)C(=O)[C@]2(C)CC[C@H]1C2 [(-)-Fenchone],23.7%,–
C=C1C[C@@]23CC[C@H]4[C@@](C)(CCC[C@@]4(C)C(=O)O[C@@H]4O[C@H](CO)[C@@H](O)[C@H](O[C@@H]5O[C@H](CO)[C@@H](O)[C@H](O)[C@H]5O)[C@H]4O[C@@H]4O[C@H](CO)[C@@H](O)[C@H](O)[C@H]4O)[C@@H]2CC[C@]1(O[C@@H]1O[C@H](CO)[C@@H](O)[C@H](O[C@@H]2O[C@H](CO)[C@@H](O)[C@H](O)[C@H]2O)[C@H]1O[C@@H]1O[C@H](CO)[C@@H](O)[C@H](O)[C@H]1O)C3 [Rebaudioside M],19.5%,–
OC[C@H]1O[C@@](CO)(OC[C@@]2(O[C@H]3O[C@H](CO)[C@@H](O)[C@H](O)[C@H]3O)O[C@H](CO)[C@@H](O)[C@@H]2O)[C@@H](O)[C@@H]1O [1-Kestose],18.6%,–
CC[C@H](C)[C@@H]1NC(=O)[C@@H]2CCCN2C(=O)[C@@H]2CCCN2C(=O)[C@@H]2CCCN2C(=O)[C@H](CC(C)C)NC(=O)CNC(=O)CNC(=O)[C@H](Cc2ccccc2)NC1=O [Heterophyllin B] (cyclo(FGGLPPPI)),12.9%,–
